Screening results as filed in PubChem.
FBA Mtb inh: Mtb FBA enzyme inhibitors, primary screen, biochemical, fluorescence, strain H37Rv; inhibition, % at 1 µM; purified M. tuberculosis FBA, fluorescence read-out; actives 2.3% (n = 360,000); Fructose-bisphosphate aldolase (Mycobacterium tuberculosis (strain ATCC 25618 / H37Rv)), …
Target sequence (P9WQA3 whole entry, looked up): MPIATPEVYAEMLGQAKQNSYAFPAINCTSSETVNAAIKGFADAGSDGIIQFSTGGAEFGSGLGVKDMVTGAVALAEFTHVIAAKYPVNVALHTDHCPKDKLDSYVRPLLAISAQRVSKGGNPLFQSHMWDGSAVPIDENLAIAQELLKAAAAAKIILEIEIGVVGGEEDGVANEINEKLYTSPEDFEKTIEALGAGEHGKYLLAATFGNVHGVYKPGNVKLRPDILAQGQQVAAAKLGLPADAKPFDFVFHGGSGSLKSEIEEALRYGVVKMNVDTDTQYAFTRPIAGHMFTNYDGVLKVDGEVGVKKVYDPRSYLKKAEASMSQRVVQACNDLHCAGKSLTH
Mtb betalactam: beta-lactam sensitization of Mtb H37Rv, H37Rv. actives 0.27% (n = 330,000). inhibition, % at 25 µM. M. tuberculosis H37Rv growth with meropenem, percent inhibition; call rule not given here;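 also: growth measured after seven days incubation then overnight dye step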
Rv3671c protease: Rv3671c serine protease inhibitors, primary screen, biochemical, fluorescence polarization, M. tuberculosis H37Rv. inhibition, % at 5.96 µM. actives 0.048% (n = 320,000). AID 2606, 2010; in the data active = inhibition above about 38%;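 also: extracellular domain of Rv3671c used as enzyme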
Mtb UGM inh: M. tuberculosis UGM enzyme inhibitors, primary screen, biochemical, fluorescence polarization, single point. actives 0.06% (n = 320,000). inhibition, % at 10 µM. UDP-galactopyranose mutase (Mycobacterium tuberculosis (strain ATCC 25618 / H37Rv)), …. purified UGM, fluorescence polarization probe displacement; in the data active = inhibition above about 10%, passing the limit was not always enough; inconclusive = no clear call, values can overlap the other calls
GDH-TPI counter-1: GDH-TPI coupling enzyme inhibitors, primary screen, artefact control for M. tuberculosis FBA inhibitor project, biochemical, absorbance, full deck. GDH-TPI coupled enzyme counterscreen, NADH absorbance. inhibition, % at 4.8 µM. actives 1.2% (n = 360,000). AID 588335, 2011; in the data active = inhibition above about 30%
RecA splice inh: Mtb RecA intein splicing inhibitors, primary screen, biochemical, fluorescence, HTS; cell-free RecA intein splicing; inhibition, % (no concentration beside the values); actives 0.75% (n = 290,000); AID 2221, 2009; in the data active = inhibition above about 30%; inconclusive = no clear call, values can overlap the other calls
Mtb FBA inh conf: M. tuberculosis aldolase blockers, biochemical, fluorescence, strain H37Rv, confirmation | shares compounds with FBA Mtb inh | purified M. tuberculosis FBA, fluorescence read-out | inhibition, % at 1 µM | actives 78% (n = 5,600)
GDH-TPI counter-2: GDH-TPI coupling enzyme inhibitors, artefact control for M. tuberculosis FBA inhibitor project, biochemical, fluorescence, high throughput | GDH-TPI coupled enzyme counterscreen | shares compounds with FBA Mtb inh | actives 81% (n = 5,600) | inhibition, % at 1 µM; in the data active = inhibition above about 10%
Of the large screens only hits and unclear results are named; the others gave an inactive call (follow-up assays come after a bar, where shown). An excerpt weighted towards active compounds, which were near 4% of everything screened. Rule as the data show it, unless noted: active = inhibition above about 27%; inactive = the rest.

Cc1ccc2nc(-c3ccccn3)oc2c1	FBA Mtb inh 103.1 | Mtb FBA inh conf 41.7 | GDH-TPI counter-2 30.4
CC(C)c1cc(Cn2c3ccccc3c(=O)n2C(C)CBr)on1 (configuration not stated)	FBA Mtb inh 95.7 (no result: Mtb betalactam, Rv3671c protease, Mtb UGM inh, GDH-TPI counter-1, RecA splice inh) | Mtb FBA inh conf 69.8 | GDH-TPI counter-2 45.8
COc1ccc(-c2cc(=O)c3cc(O)ccc3o2)cc1	none
COc1ccc(S(=O)(=O)N2CCCCC2c2cc(C(=O)Nc3ccccc3Cl)no2)cc1 (configuration not stated)	none (no result: Mtb betalactam, Rv3671c protease, Mtb UGM inh, RecA splice inh)
CCCCc1c(O)nc(SCC(=O)N2CCOCC2)n(-c2ccc(C)cc2)c1=O	none (no result: Mtb betalactam, Rv3671c protease, Mtb UGM inh, RecA splice inh)
COc1ccc(Cc2nnc(NC(=O)c3ccccc3)s2)cc1OC	none (no result: Rv3671c protease)
Cc1cc(N2CCCCC2)nc2ccc(NC(=O)CCC(=O)NCCC(C)C)cc12	FBA Mtb inh 54 | Mtb FBA inh conf inactive | GDH-TPI counter-2 inactive
C[C@H](O)[C@@H]1C(=O)N2CCc3c([nH]c4ccccc34)[C@@H]2C[C@@H]1N(C)C(=O)Nc1ccccc1	FBA Mtb inh 28 (no result: Mtb betalactam, Rv3671c protease, Mtb UGM inh, RecA splice inh) | Mtb FBA inh conf 52 | GDH-TPI counter-2 42
CCOC(=O)C(=CNc1ccc(O)c(C(=O)OC)c1)C(=O)OCC	none
C=COCCNC(=O)C(=O)NCC(C)C	none
COc1ccc(-c2c(-c3cc(OC)cc(OC)c3)n(C)c3ccc(-c4cnc(N)nc4)cc23)cc1	none (no result: RecA splice inh)
Cc1cccn2c(=O)c3cc(C(=O)N4CCOCC4)n(C)c3nc12	FBA Mtb inh 66 | Mtb FBA inh conf inactive | GDH-TPI counter-2 inactive
O=C(Nc1ccnn1C1CCN(Cc2cccnc2)CC1)c1ccccc1Cl	none
Cc1ccc(-c2nc3c(=O)n(-c4ccccc4)c4c(c(=O)n(C)c(=O)n4C)c3o2)cc1	none
CCCCc1cc(=O)oc2c(C)c(OCC(=O)NCc3ccccn3)ccc12	none
O=C(Nc1ccccc1)c1cc(S(=O)(=O)N2CCOCC2)cs1	none
COC(=O)c1ccccc1C(=O)N1CCOCCOCCOCC1	none
COc1ccc(-c2oc3cccnc3c2/C=C/c2ccc(OC)c(OC)c2)cc1	FBA Mtb inh 93.5 | Mtb FBA inh conf active | GDH-TPI counter-2 195.2
Cc1cc(=O)oc2cc(OCC(=O)N3CCOCC3)ccc12	none (no result: Mtb betalactam, Rv3671c protease, Mtb UGM inh)
Cc1ccc(C(=O)Nc2ccc(Oc3ccc(C(=O)O)c(C(=O)O)c3)cc2)cc1C	none
CCc1cc(=O)oc2cc(C)cc(OCC(=O)NCc3ccccn3)c12	FBA Mtb inh 84 | Mtb FBA inh conf 196 | GDH-TPI counter-2 144
COc1ccccc1C(=O)N1CCN(Cc2ccc3c(c2)OCO3)CC1	none
Cc1[nH]n2c(=O)cc(C(C)(C)C)nc2c1-c1ccccc1	FBA Mtb inh 50 | Mtb FBA inh conf inactive | GDH-TPI counter-2 inactive
COc1ccc(C)cc1C1=CC(=O)C[C@H](c2ccc(F)cc2)C1	none (no result: RecA splice inh)
Cc1ccccc1NC(=O)C1CCN(c2cc(-c3ccccc3)nc3ncnn23)CC1	none
Cc1c(O)ccc2c(CC(=O)N[C@@H](Cc3c[nH]c4ccccc34)C(=O)O)cc(=O)oc12	FBA Mtb inh 38 | Mtb FBA inh conf 89 | GDH-TPI counter-2 62
Cc1ccc(C(=O)/C=C/Nc2ccccc2C(N)=O)o1	FBA Mtb inh 32 | Mtb FBA inh conf 42 | GDH-TPI counter-2 24
CCCc1cc(=O)oc2cc(C)cc(OCC(=O)NCCCN3CCOCC3)c12	FBA Mtb inh 73.2 | Mtb FBA inh conf inactive | GDH-TPI counter-2 30.3
CCCCN(C)C(=O)Cn1nc(-c2ccc(Cl)cc2)ccc1=O	FBA Mtb inh 77.3 | Mtb FBA inh conf 45.7 | GDH-TPI counter-2 41.0
CCC/C=C1/CCCOC(C(=O)NCc2cc(C)n(C)n2)(C(F)(F)F)C1 (configuration not stated)	none
Cc1cccc(S(=O)(=O)c2c(N)n(-c3ccccc3)c3nc4ccccc4nc23)c1	FBA Mtb inh 74 | Mtb FBA inh conf 63 | GDH-TPI counter-2 50
CC(C)COc1ccc(-c2nnc(-c3ccco3)o2)cc1	FBA Mtb inh 42.7 | Mtb FBA inh conf 53.7 | GDH-TPI counter-2 43.1
CCCc1cc(NC(=O)COC(=O)c2nccnc2N)n(-c2ccccc2)n1	FBA Mtb inh 85 (no result: Mtb betalactam, RecA splice inh) | Mtb FBA inh conf 51 | GDH-TPI counter-2 45
CCOc1ccc(N=c2oc3cc(O)ccc3cc2C(=O)NCC2CCCO2)cc1 (configuration not stated)	FBA Mtb inh 56 | Mtb FBA inh conf 39 | GDH-TPI counter-2 36
CCCc1cc(=O)oc2cc(C)cc(OC(C)C(=O)NCC3CCC(C(=O)O)CC3)c12 (configuration not stated)	FBA Mtb inh 69 (no result: RecA splice inh) | Mtb FBA inh conf 70 | GDH-TPI counter-2 46
CCc1cc(=O)n2[nH]c(-c3ccccc3)c(-c3ccccc3)c2n1	FBA Mtb inh 34 | Mtb FBA inh conf 150 | GDH-TPI counter-2 111
FC(F)(F)c1ccc(Sc2nnc(-c3cccs3)n2CC2CCCO2)nc1 (configuration not stated)	FBA Mtb inh 83 | Mtb FBA inh conf 99 | GDH-TPI counter-2 69
COc1ccccc1CNC(=O)c1ccccc1NS(C)(=O)=O	FBA Mtb inh 29.5 (no result: Mtb UGM inh) | Mtb FBA inh conf 101.9 | GDH-TPI counter-2 79.8
CN(C(=O)CSc1nnc(C2CC2)n1C1CC1)C1(C#N)CCCCC1	none (no result: RecA splice inh)
O=C(Nc1cccc2ccccc12)N1CCN(c2ccccc2)CC1	FBA Mtb inh 27 (no result: RecA splice inh) | Mtb FBA inh conf 115 | GDH-TPI counter-2 100
O=c1[nH]c2ccccc2c(=O)c2ccccc12	none (no result: Mtb betalactam, Rv3671c protease, Mtb UGM inh, RecA splice inh)
CCc1ccc(NC(=O)c2cnc(N3CCN(c4ccccn4)CC3)c3ccccc23)cc1	none
Cc1cccc(-c2oc3ccc(-c4ccc5c(c4)OCO5)cc3c2/C=C/c2ccc(N)cc2)c1	FBA Mtb inh 44.4 | Mtb FBA inh conf 135.4 | GDH-TPI counter-2 119.7
O=C1NC(c2ccccc2Cl)Nc2ccccc21 (configuration not stated)	FBA Mtb inh 57.3 | Mtb FBA inh conf 114.3 | GDH-TPI counter-2 99.8
